# The full list was thinned out, with hits kept by preference.
# FECH inh: blocks human mitochondrial ferrochelatase activity; P22830; purified FECH, Ni-mesoporphyrin absorbance 550 nm; calls only at 10 µM (by protocol); hit rate 3.3% among 20,000; AID 1671448;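 active = enzyme reaction rate more than 3 SD below the solvent-only control wells on the same plate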;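 note: lower slope than DMSO wells means FECH inhibition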
# Target sequence (P22830 whole entry, looked up): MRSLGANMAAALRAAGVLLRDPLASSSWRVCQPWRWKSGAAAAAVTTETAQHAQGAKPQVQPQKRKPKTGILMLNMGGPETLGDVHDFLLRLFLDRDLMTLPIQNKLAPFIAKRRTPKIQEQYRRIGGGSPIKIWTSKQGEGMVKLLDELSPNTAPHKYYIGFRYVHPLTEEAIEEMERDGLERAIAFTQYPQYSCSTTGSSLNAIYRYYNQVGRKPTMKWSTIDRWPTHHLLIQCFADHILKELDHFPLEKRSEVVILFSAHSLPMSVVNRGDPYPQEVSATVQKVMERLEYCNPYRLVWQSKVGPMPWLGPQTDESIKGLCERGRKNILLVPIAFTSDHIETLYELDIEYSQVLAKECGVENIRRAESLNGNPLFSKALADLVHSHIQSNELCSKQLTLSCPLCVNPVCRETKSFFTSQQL
# The depositor's hits bear a star; i = inactive; + = active, no number.
SMILES,FECH inh
CCCNCc1cc(=O)n2[nH]c(NCc3ccc(OC)cc3)nc2n1,+
CNCC(=O)NCCc1nc2sc(C)c(C)c2c(=O)[nH]1,i
CN1CC(=O)N(CC(=O)NCc2ccc(F)cc2)c2ccccc2C1=O,i
Cc1cccc(NC(=O)CN2CCN(Cc3ccccc3C)S2(=O)=O)c1,i
Cc1ccc(CNC(=O)c2[nH]cnc2C(=O)NCCC(C)C)o1,i
COc1ccccc1CNC(=O)c1[nH]cnc1C(=O)NC1CCCCC1,+
CCOc1ccccc1NS(=O)(=O)c1cc(N2C(=O)CCS2(=O)=O)ccc1C,i
O=c1c2c(nc3nc(CNc4ccccc4)[nH]n13)CCC2,+
CCc1ccc(Cn2c(CNS(=O)(=O)c3ccc(CC)cc3)nc3cccnc32)cc1,i
Cc1ccc(CN2c3ccccc3-c3nc(SCC(=O)Nc4ccc(C)c(Cl)c4)ncc3S2(=O)=O)cc1,i
Cc1nccn1CC1CCCN(Cc2nc(C)n3ccccc23)C1 (configuration not stated),i
O=C(CNC(Cn1cccn1)c1ccccc1)Nc1cnccn1 (configuration not stated),i
Nc1ccc(S(=O)(=O)Nc2ccccc2)cc1S(N)(=O)=O,i
COc1ccc(NCc2cc(=O)n3[nH]c(NCc4ccccc4)nc3n2)cc1,i
O=C(NCC1CCCCC1)c1nc[nH]c1C(=O)NCc1ccccc1,+
COC(=O)CN1CCC(NC2CCN(c3cccc(C)c3C)CC2)CC1,i
c1ccc(-c2n[nH]c(C3CC3)n2)c(-c2nn[nH]n2)c1,i
Cc1nc(CN(C)Cc2cccc(C(=O)Nc3cccnc3)c2)cs1,i
Cc1cccc(C)c1NCc1cc(=O)n2[nH]c(-c3ccc(C(C)(C)C)cc3)nc2n1,+
CCC(NCc1cccnc1-n1cncn1)C(=O)Nc1ccccc1 (configuration not stated),i
CCCc1cc(=O)n2[nH]c(CNc3cccc(C(F)(F)F)c3)nc2n1,+
C/C(=C\c1ccccc1)CN1CCCC1c1nc(-c2ccncc2)no1 (configuration not stated),i
CC(=O)N(C)C1CCN(CC(=O)NCCc2ccc(Cl)cc2)C1 (configuration not stated),i
CCOC(=O)N1CCC(NCCC(=O)N2CCCC(C)C2)CC1 (configuration not stated),i
CN(CC(=O)NCc1ccccc1F)Cc1cccc2ncccc12,i
SMILES,FECH inh
Cc1cccc(NCc2nc3nc4c(c(=O)n3[nH]2)CCC4)c1C,+
OCCNc1nc(Nc2ccc(F)cc2)c2cnn(-c3ccccc3)c2n1,i
Cc1ccc(OCC(=O)Nc2ccc(C)c(OCc3cc(=O)n4cccc(C)c4n3)c2)cc1C,+
CCC1CN(Cc2cc(CN(C)C)cs2)CCN1C(C)C (configuration not stated),i
CCC(Oc1ccc2c(c1)CCCC2)C(=O)NC(C)(CO)CO (configuration not stated),i
Cc1cc(N2CCOCC2)nc(N2CCN(S(=O)(=O)c3ccc(C)c(C)c3)CC2)n1,i
O=C(NCCN1CCCOC1=O)C1CCN(Cc2ccco2)CC1,i
CCN(CC)CCCNC(=O)C1CCN(c2ccc(-c3cccc(C)c3)nn2)CC1,+
Cc1ccc(NC(=O)NCCn2c(-c3ccncc3)nc3cccnc32)c(C)c1,+
NC1(C(=O)NCCCn2ncc3ccccc32)CC1,i
Cc1cc(N2CCOCC(CN(C)C)C2)nc(-c2ccccc2O)n1 (configuration not stated),i
CCCNC(=O)Cn1c(=O)n(Cc2ccc(C(=O)NCCC)cc2)c(=O)c2cc(OC)c(OC)cc21,i
O=C(Nc1ccccc1CCc1nc2ccccc2[nH]1)C1CCCN(S(=O)(=O)N2CCCC2)C1 (configuration not stated),i
COc1ccc(Cl)cc1-n1nc(C(C)C)nc1CSc1nnc(C)o1,i
CCCC(NC(=O)c1ccc(C(C)=O)cc1)c1ccccc1 (configuration not stated),i
Cc1cc(C)cc(Nc2nc(NCCCO)nc3c2cnn3-c2ccccc2)c1,i
Cc1cnc(C)c(Oc2ccccc2CN2CCCCC2)n1,i
COc1ccc(C(=O)Nc2nc3n(n2)C(c2ccccc2Cl)C=C(c2ccc(C)cc2)N3)cc1 (configuration not stated),i
COc1ccc(Cl)cc1NC(=O)N1CCC(n2c(C)nc3cccnc32)CC1,i
Cc1cccc(-c2nc3nc(CN4CCN(C)CC4)cc(=O)n3[nH]2)c1,i
COc1ccc(Nc2cc(-n3nc(C)cc3C)ncn2)cc1OC,i
C=CCn1ccnc1-c1cc(Cl)c(OC)c(OC)c1,i
CNc1ncccc1C(=O)N(Cc1sccc1C)C1CCCC1,i
Cc1ccc(N2C(=O)CCS2(=O)=O)cc1S(=O)(=O)Nc1ccccc1C(C)C,i
Cc1ccc(-n2ncc3c(-n4nc(C)cc4NC(=O)c4c(F)cccc4Cl)ncnc32)c(C)c1,i
SMILES,FECH inh
CCc1cccc(C)c1NC(=O)CN1CCCN(Cc2ccc(C)cc2)S1(=O)=O,i
OCc1ccc(-c2cccc(C(F)(F)F)n2)cc1,i
COc1ccccc1-c1nc(C(N)=O)c2c(n1)n(-c1ccc(C)c(C)c1)c(=O)n2C,i
COc1ccccc1Cn1c(CNS(=O)(=O)c2ccc(C(C)(C)C)cc2)nc2cccnc21,+
CSc1ccc(CN(C(=O)CN2C(=O)NC(=O)C2(C)C)C2CC2)cc1,i
COc1ccc(S(=O)(=O)NCc2nc3cccnc3n2C2CCCC2)cc1,i
Cc1ccc(NC(=O)N2CCC(n3cnc4cccnc43)CC2)c(Cl)c1,i
COc1ccc(CNC(=O)C2CCCN2c2nnc(N3CCCC3=O)s2)cc1OC (configuration not stated),+
N[C@@H]1c2ccccc2C2(CCN(C(=O)c3nccc4ccccc34)CC2)[C@H]1O,i
CCN1CCN(S(=O)(=O)c2ccc3c(c2)CCN3C(=O)CCC(=O)N2CCOCC2)CC1,i
CCCc1cc(Sc2ccc(NC(=O)Nc3cccc(Cl)c3)cc2)n2ncnc2n1,i
Cc1ccc(NC(=O)N2CCC(n3cnc4cccnc43)CC2)c(C)c1,i
Cc1ccccc1-c1nc2nc(CNc3cccc(Cl)c3C)cc(=O)n2[nH]1,i
CC(C)c1ccc(S(=O)(=O)NCc2nc3cccnc3n2Cc2ccccc2)cc1,i
CCNC(=O)C1CCN(Cc2ccc(C(=O)Nc3c(C)cnn3C)cc2)C1 (configuration not stated),i
CCc1c(C)nc(SCc2nc(-c3ccc(OC(C)C)cc3)oc2C)[nH]c1=O,i
COCCNC(=O)C1(C)Cn2c(cc3ccsc32)C(=O)N1Cc1ccccc1C (configuration not stated),+
CCCNc1nc(Nc2cccc(Cl)c2)c2cnn(-c3ccccc3)c2n1,i
CC(CCNC(=O)c1ccc(CN2C(=O)CCn3nccc32)cc1)N1CCCC1 (configuration not stated),i
Cc1cccc(CN2CCCN(CC(=O)Nc3cc(C)cc(C)c3)S2(=O)=O)c1,+
CCc1c(C)nc2ncnn2c1Sc1ccc(NC(=O)c2ccccc2Br)cc1,i
O=C(O)CC1COCCN1C(=O)CC12CC3CC(CC(C3)C1)C2 (configuration not stated),i
CCOC(=O)c1cc2ccsc2n1CC(=O)Nc1ccc(Cl)cc1F,i
CC(=O)NCC1CCC2(CCN(c3nccc(CCC(F)(F)F)n3)CC2)O1 (configuration not stated),i
